Shown are actives, neighbours in structure and some others; about 4.8% of the full set was active somewhere.
Mdm2-MdmX inh: human Mdm2/MdmX binding inhibition; O15151+Q00987; SaOS-2 split-luciferase Mdm2/MdmX complementation, luminescence; inhibition, % at 8 µM; hit rate 3% among 330,000;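 active = inhibition of at least 50% at 8 µM in the primary screen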
Target sequence (O15151 whole entry, looked up): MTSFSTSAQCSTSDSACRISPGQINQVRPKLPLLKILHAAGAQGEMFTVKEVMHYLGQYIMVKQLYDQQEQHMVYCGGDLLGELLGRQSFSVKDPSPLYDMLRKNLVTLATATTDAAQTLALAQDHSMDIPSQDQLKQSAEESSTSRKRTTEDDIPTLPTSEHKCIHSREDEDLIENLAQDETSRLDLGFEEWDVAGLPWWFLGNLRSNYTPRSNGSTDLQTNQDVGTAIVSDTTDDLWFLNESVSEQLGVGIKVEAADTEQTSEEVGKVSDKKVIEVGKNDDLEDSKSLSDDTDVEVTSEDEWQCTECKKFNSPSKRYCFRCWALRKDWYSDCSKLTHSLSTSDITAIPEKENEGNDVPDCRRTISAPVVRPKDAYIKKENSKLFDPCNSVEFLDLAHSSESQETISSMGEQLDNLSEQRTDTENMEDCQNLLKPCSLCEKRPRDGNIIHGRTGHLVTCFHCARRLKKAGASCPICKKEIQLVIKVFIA
Target sequence (Q00987 whole entry, looked up): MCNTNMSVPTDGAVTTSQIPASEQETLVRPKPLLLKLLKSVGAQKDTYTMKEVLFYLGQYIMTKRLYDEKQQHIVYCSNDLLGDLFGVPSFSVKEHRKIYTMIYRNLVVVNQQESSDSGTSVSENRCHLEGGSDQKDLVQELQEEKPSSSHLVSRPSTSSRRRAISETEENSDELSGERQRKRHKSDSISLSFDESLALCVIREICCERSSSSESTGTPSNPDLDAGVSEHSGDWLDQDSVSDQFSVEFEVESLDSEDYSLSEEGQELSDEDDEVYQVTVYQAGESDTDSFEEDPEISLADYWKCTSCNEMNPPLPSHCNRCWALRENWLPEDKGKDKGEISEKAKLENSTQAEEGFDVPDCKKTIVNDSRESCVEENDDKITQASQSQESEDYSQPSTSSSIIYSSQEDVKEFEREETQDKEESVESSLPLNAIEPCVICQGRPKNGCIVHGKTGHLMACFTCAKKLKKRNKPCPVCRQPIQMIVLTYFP
MPTP inh: blocks calcium-induced mitochondrial swelling; inhibition, % at 10 µM; isolated mouse mitochondria, Ca2+ swelling absorbance, 30 min; hit rate 1.4% among 360,000;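 active = inhibition of 50% or more, scaled per plate between neutral and stimulator controls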;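 also: 0% = DMSO wells given calcium and 100% = 1 mM EGTA wells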
Beta apoptosis: beta cell apoptosis inhibition; INS-1E cytokine-induced death, ATP luminescence, 48 h; percent of positive-control rescue, neutral wells zero; protection from apoptosis, % (test concentration not listed); hit rate 0.8% among 300,000; AID 435005;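 active = Every replicate reaches about 75%, or at least half do and their mean reaches it too, limit read from the data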;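 also: 0% = cytokine-treated negative control wells and 100% = positive control rescue; higher means more ATP so stronger rescue from cytokine killing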
Calb FLC: C. albicans growth modulation with fluconazole; C. albicans CaCi-2 (fluconazole-resistant clinical isolate) + fluconazole, Alamar Blue growth, 48 h; growth inhibition, % (concentration not given with the values); hit rate 0.57% among 300,000; AID 1979;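 active = growth inhibition above about 58% in most replicates, limit read from the data, passing the limit was not always enough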;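 also: all wells also contain fluconazole at 8 µg/ml as a sub-toxic cotreatment; 0% = median of DMSO wells and 100% = median of geldanamycin control wells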
CSC inhib: blocks cancer stem cells. inhibition, % at 7.5 µM. hit rate 1.1% among 300,000. AID 2717. cancer stem cell-like cells viability, luminescence; in the data active = inhibition above about 75%; tested in HMLE shEcad cells
Mdm2 MdmX conf: human Mdm2/MdmX binding inhibition, confirmed. shares compounds with Mdm2-MdmX inh. luminescent assay. inhibition, % at 8 µM. hit rate 55% among 10,000; in the data active = inhibition above about 40%
FLuc counter: full-length luciferase inhibition in Mdm2/MdmX counter-screen; shares compounds with Mdm2-MdmX inh; inhibition, % at 8 µM; hit rate 77% among 6,200; SaOS-2 full-length luciferase counterscreen, luminescence;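 active = mean inhibition at 8 µM reaching about 37%, which flags the compound as non-specific, limit read from the data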;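 also: p53-null SaOS-2 cells with luciferase driven by a doxycycline-inducible promoter; compound on cells about two nights before reading with doxycycline added after day one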
Active calls of the source: *; ? = inconclusive; . = no result shown; + = active, no number.

SMILES	Mdm2-MdmX inh	MPTP inh	Beta apoptosis	Calb FLC	CSC inhib	Mdm2 MdmX conf	FLuc counter
COc1ccc(C(=O)Nn2c(SCC(=O)NC3CCCCC3)nc3ccccc3c2=O)cc1	18	-8	.	-47	18	.	.
CCOC(=O)c1[nH]c2ccc(F)cc2c1NC(=O)CN1CCN(C/C=C/c2ccccc2)CC1	57*	-15	-2	-2	38	22	.
COc1cc(C(=O)NCC(=O)NCCN2C(=O)S/C(=C\c3ccccc3Cl)C2=O)cc(OC)c1OC	-18	-1	7	0	-11	.	.
O=C(Cc1cccs1)Nc1nc2c(s1)CCCC2	56*	1	1	-22	-1	47*	90*
O=C(NCCN1CCOCC1)C(=O)NCC1OCCN1S(=O)(=O)c1ccc(Cl)cc1 (stereo not drawn)	.	0	.	.	.	.	.
Cc1cc(Cl)ccc1C(O)c1ncc(-c2ccc(F)cc2)[nH]1 (stereo not drawn)	.	2	.	.	.	.	.
Oc1ccc2ccccc2c1/C=N/Nc1nnc(-c2ncc[nH]2)c2ccccc12	81*	12	107*	108*	100*	83*	55*
O=C(NC(Cc1c[nH]c2ccccc12)C(=O)Nc1ccc(OC(F)(F)F)cc1)c1cccs1 (stereo not drawn)	93*	14	1	-2	51	94*	26
O=C1/C(=C/c2cccs2)SC(=S)N1CCC(=O)N1CCCCC1CCO (stereo not drawn)	37	1	-22	7	-1	.	.
CC1(C)C[C@@H](O)[C@]2(C)CC[C@]3(C)C(=CCC4[C@@]5(C)CC[C@H](O)[C@](C)(CO)C5CC[C@]43C)[C@@H]2C1 (stereo partly drawn)	77*	0	.	.	.	-44	.
C[C@@H]1CC=C[C@@H]2[C@H]1C(=O)N(Cc1ccccc1)[C@H]2c1cccc(C#Cc2ccccc2)c1	36	0	.	.	.	.	.
COCCn1c(C)cc(C2=NNC(=Nc3ccccc3F)SC2)c1C	73*	1	-4	-44	2	88*	13
Cc1ccc(-n2nnnc2SCC(=O)Nc2nc(-c3ccc(F)cc3)cs2)cc1C	65*	11	1	-1	12	39	47*
Oc1ccccc1-c1nc2c3ccccc3c3ccccc3c2[nH]1	.	2	6	3	-3	.	.
CC(=O)N(C(C)=O)c1ncc2c([nH]c3ccccc32)c1C#N	82*	-1	-17	-11	1	86*	33
COc1cccc(/C=C2\SC(=S)N(CCCC(=O)N3CCCC3)C2=O)c1	84*	0	-34	-1	-1	46*	35
CCCCCCCN(C(=O)CCl)c1cccc(C)c1	99*	0	11	-13	-4	97*	23
Nc1cccc([N+](=O)[O-])c1	13	0	1	-11	22	.	.
COc1ccc(C(=O)Nc2ccc(Oc3ncnc4sc(-c5ccccc5)cc34)cc2)cc1OC	5	2	4	5	31	.	.
C#CC[N+](C)(C)CCCCCCCCCC	71*	-2	16	-25	-1	68*	56*
Cc1ccc(NC(=O)c2cc(C(C)(C)C)nn2Cc2ccccc2)cc1	74*	44	.	1	.	55*	59*
Cc1cc(C(=O)Nc2cccc3ccccc23)c(C)o1	10	0	-3	-2	-8	.	.
O=C(NC(=S)Nc1nc2c(s1)CCCC2)c1ccc(C(=O)c2ccccc2)cc1	4	6	10	0	57	.	.
Cc1ccc(CNC(=O)c2cc(C)nn2-c2ccccc2)cc1	36	2	-1	-7	6	.	.
COc1cc(OC)c2c(-c3ccccc3)cc(=O)oc2c1C(CCN1CCCC1)c1ccc2c(c1)OCO2 (stereo not drawn)	81*	-1	3	-18	15	14	.
SMILES	Mdm2-MdmX inh	MPTP inh	Beta apoptosis	Calb FLC	CSC inhib	Mdm2 MdmX conf	FLuc counter
CC(C)c1cccc(-c2ccc3c(c2)S(=O)(=O)c2cccc(C(=O)NCc4ccccc4)c2C3=O)c1	59*	2	15	.	.	30	.
CC1CCc2cc(F)ccc2N1C(=O)CSc1nnc2c(n1)[nH]c1ccc(F)cc12 (stereo not drawn)	84*	14	41	0	46	24	.
CCOc1cc(C2C(C#N)=C(N)OC(C)=C2C(C)=O)c(Br)c(Br)c1OC(C)C (stereo not drawn)	64*	8	5	5	41	47*	49*
O=c1c2ccccc2oc2cc(C#CC3(O)CCCCC3)ccc12	87*	-1	-2	10	19	76*	98*
Cc1cccn2c(=O)c3cc(C(=O)NC4CCCCC4)c(=N)n(Cc4ccc(F)cc4)c3nc12	58*	2	5	10	-8	18	.
O=C(CCCCCNc1nc(=S)[nH]c2ccccc12)NCc1ccccc1Cl	-4	.	20	-6	-1	.	.
CC(C)=CCC/C(C)=C/CC(C)(C)CNCCN1CCNCC1	88*	.	7	-23	65	30	.
O=C1N/C(=C/c2cccs2)C(=O)N1Cc1ccc(Br)cc1	54*	0	6	-5	-11	8	.
Cc1ccc(Cc2nnc3n(-c4ccccc4)nc(C(=O)c4ccccc4)n3c2=O)cc1	53*	8	.	-10	14	58*	53*
Cc1sc(NC(=O)Cc2ccc3c(c2)OCO3)nc1-c1ccc2c(c1)CCN2C(=O)c1ccccc1F	54*	0	15	-2	9	31	.
COc1cc(OC)c2c(-c3cccc(-c4ccc(NC(C)=O)cc4)c3)cc(=O)oc2c1	60*	2	.	.	.	63*	79*
CCOc1ccc(-c2nnn(CC(=O)Nc3cc(OC)ccc3OC)n2)cc1OCC	0	1	-6	-2	-12	.	.
Cc1cc(C(=O)COC(=O)C2=COCCO2)c(C)n1-c1ccccc1	83*	-1	-4	.	2	84*	32
O=C(OC1CCOC1=O)c1ccc(Cl)c(S(=O)(=O)N2CCOCC2)c1 (stereo not drawn)	-16	0	-16	.	-2	.	.
Cc1ccc(NC(=O)C2CCN(c3ncnc4sc(C)c(C)c34)CC2)cc1S(=O)(=O)N(C)C	45	-1	23	-6	2	.	.
COc1ccc2[nH]c(C)c(CCNC(=S)Nc3cccc(C)c3)c2c1	46	-1	.	-4	-7	.	.
c1ccc(Nc2nc(N3CCCCC3)nc(N3CCNCC3)n2)cc1	62*	1	5	-27	-1	30	.
O=C(COc1ccccc1)Nc1ccccc1NS(=O)(=O)c1cccs1	11	9	-7	?	-7	.	.
CC(C)[C@H](NC(=O)OC(C)(C)C)c1cc(C(=O)NC2CC2)c(N)s1	.	0	.	.	.	.	.
CCC(C(=O)NC1CCCCC1)N(Cc1cccs1)C(=O)CCC(=O)Nc1cc(C)on1 (stereo not drawn)	21	0	-4	2	-12	.	.
CC(C)c1ccc(/C=N/NC(=O)c2cc(-c3cccc([N+](=O)[O-])c3)n[nH]2)cc1	51*	20	4	10	62	17	.
CC(=O)NS(=O)(=O)c1ccc(NC(=O)c2cc3c(=O)n4ccccc4nc3s2)cc1	21	0	2	-11	-11	.	.
